Experimental data: PubChem BioAssay (Tox21)
Records with an inconclusive call do not appear. The source made the active and inactive calls. Unless noted, calls come from the whole dose curve; as a rule, active = well fitted curve in the direction sought with a large enough effect in the repeat runs; inconclusive = weak or mixed curves; inactive = no such curve, though single readings can be large; an effect the other way counts as inactive or inconclusive.

Columns and labels:
[1] = qHTS RealTime-Glo MT Cell Viability Assay in HEK293 cells - 0 hour (AID 1224880); note: top concentration of the series differs between compounds; nearly all actives have a fitted effect of over 45% in size
Outline: (§1)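 Nonlytic bioluminescent viability monitoring. HEK293 at 600 cells/well with reagent; 5 h settle; compound transfer by pintool; plates held at 37 C and read at set time points.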

[2] = A CellTox Green Cytotoxicity Assay to monitor cytotoxicity in HEK293 cells - 32 hour (AID 1224881); note: nearly all actives have a fitted effect of over 40% in size
Outline: (§2)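 Cytotoxicity was tracked continuously in HEK293 cells by a DNA-binding dye excluded from viable cells. Compounds were transferred in DMSO 5 h after seeding; fluorescence was recorded at intervals up to 40 h.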

[3] = A CellTox Green Cytotoxicity Assay to monitor cytotoxicity in HepG2 cells - 0 hour (AID 1224882); note: nearly all actives have a fitted effect of over 35% in size
Outline: (§3)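 Real-time, homogeneous cytotoxicity readout: dead-cell DNA staining by CellTox Green in HepG2 monolayers, fluorescence measured at timed intervals up to 40 h of continuous compound exposure.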

[4] = A CellTox Green Cytotoxicity Assay to monitor cytotoxicity in HepG2 cells - 32 hour (AID 1224883); note: nearly all actives have a fitted effect of over 50% in size
Outline: as §3

[5] = A CellTox Green Cytotoxicity Assay to monitor cytotoxicity in HEK293 cells - 8 hour (AID 1224884); note: nearly all actives have a fitted effect of over 35% in size
Outline: as §2

[6] = qHTS RealTime-Glo MT Cell Viability Assay in HepG2 cells - 16 hour (AID 1224885); note: nearly all actives have a fitted effect of over 50% in size
Outline: (§4)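 Viability was tracked continuously by NanoLuc luminescence from prosubstrate reduced by living HepG2 cells, at successive time points over 40 h of compound exposure. Cells with reagent were preincubated 5 h at 37 °C before compound addition.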

[7] = qHTS RealTime-Glo MT Cell Viability Assay in HEK293 cells - 24 hour (AID 1224886); note: top concentration of the series differs between compounds; nearly all actives have a fitted effect of over 50% in size
Outline: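 Viability tracked continuously by luminescence as live cells reduce a prosubstrate for NanoLuc; HEK293 cells preincubated 5 h, compound-treated at 37 C, and read at 0, 8, 16, 24, 32 and 40 h.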

[8] = qHTS RealTime-Glo MT Cell Viability Assay in HEK293 cells - 8 hour (AID 1224887); note: top concentration of the series differs between compounds; nearly all actives have a fitted effect of over 50% in size
Outline: as §1

[9] = A CellTox Green Cytotoxicity Assay to monitor cytotoxicity in HEK293 cells - 16 hour (AID 1224888); note: nearly all actives have a fitted effect of over 35% in size
Outline: as §2

[10] = qHTS RealTime-Glo MT Cell Viability Assay in HepG2 cells - 0 hour (AID 1224889); note: nearly all actives have a fitted effect of over 50% in size
Outline: as §4

[11] = A CellTox Green Cytotoxicity Assay to monitor cytotoxicity in HepG2 cells - 8 hour (AID 1224890); note: nearly all actives have a fitted effect of over 45% in size
Outline: as §3

[12] = qHTS assay to identify small molecule antagonists of the estrogen receptor alpha (ER-alpha) signaling pathway using the BG1 cell line in the presence of 0.1 nM 17-beta-estradiol - cell viability counter screen (AID 1259241); note: nearly all actives have a fitted effect of over 40% in size
Outline: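 The cell line endogenously expresses full-length ER-alpha and carries four EREs driving luciferase. Cells are cultured 5 days hormone-free, treated 22 hr with compounds and 0.1 nM estradiol, then viability is read by fluorescence.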

[13] = qHTS assay to identify small molecule antagonists of the androgen receptor (AR) signaling pathway using the MDA cell line in the presence of 0.5 nM R1881 - cell viability counter screen (AID 1259242); note: nearly all actives have a fitted effect of over 45% in size
Outline: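 Cytotoxicity toward MDA-kb2 cells is measured by CellTiter-Fluor live-cell protease fluorescence after 16 hr compound exposure at 37C in the presence of 0.5 nM R1881 stimulator.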

[14] = qHTS assay to identify small molecule HDAC inhibitors (AID 1259364); note: top concentration of the series differs between compounds; nearly all actives have a fitted effect of over 45% in size
Outline: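 Homogeneous cell-based luminescent assay of endogenous class I/II HDAC activity; HCT-116 cells, 2 h compound exposure, 30 min HDAC-Glo development at RT.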

[15] = qHTS assay to identify small molecule HDAC inhibitors - cell viability counter screen (AID 1259365)
Outline: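 Viability readout: CellTiter-Glo luminescence. Wild-type HCT-116 cells, 2hr compound treatment following overnight attachment at 37 C.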

[16] = qHTS assay to identify small molecule agonists of the sonic hedgehog signaling (Shh) pathway - cell viability counter screen (AID 1259366); note: nearly all actives have a fitted effect of over 50% in size
Outline: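 Viability measured fluorometrically (CellTiter-Fluor, 1hr, 37C) in 3T3 Gli1-Luc reporter cells after 23hr compound exposure within a 24hr incubation at 37C/5% CO2.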

[17] = biological target: Estrogen receptor (Homo sapiens) (UniProt P03372); assay: qHTS assay to identify small molecule antagonists of the estrogen receptor alpha (ER-alpha) signaling pathway using the BG1 cell line in the presence of 0.1 nM 17-beta-estradiol (AID 1259244); note: nearly all actives have a fitted effect of over 50% in size
Chain of Estrogen receptor (Homo sapiens) (P03372 whole entry, looked up): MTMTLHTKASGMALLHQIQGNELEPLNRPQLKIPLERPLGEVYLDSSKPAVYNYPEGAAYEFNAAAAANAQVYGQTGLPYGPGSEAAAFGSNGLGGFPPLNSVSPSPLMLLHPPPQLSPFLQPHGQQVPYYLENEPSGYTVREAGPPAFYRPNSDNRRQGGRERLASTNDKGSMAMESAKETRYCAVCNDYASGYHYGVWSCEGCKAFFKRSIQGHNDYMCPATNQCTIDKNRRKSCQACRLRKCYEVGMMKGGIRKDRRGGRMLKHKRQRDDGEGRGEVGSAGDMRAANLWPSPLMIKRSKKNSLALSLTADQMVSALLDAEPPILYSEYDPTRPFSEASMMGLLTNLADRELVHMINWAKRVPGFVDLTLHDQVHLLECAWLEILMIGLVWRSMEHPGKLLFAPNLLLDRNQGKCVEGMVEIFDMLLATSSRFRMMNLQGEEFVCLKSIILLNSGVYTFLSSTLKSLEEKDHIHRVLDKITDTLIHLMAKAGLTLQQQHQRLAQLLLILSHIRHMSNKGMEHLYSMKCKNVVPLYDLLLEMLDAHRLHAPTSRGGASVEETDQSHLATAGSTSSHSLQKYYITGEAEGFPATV
Outline: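 After 5 days in hormone-depleted medium (charcoal-stripped serum, no phenol red), VM7Luc4E2 cells were seeded, incubated 24 h, then co-treated with compound and 0.1 nM (final) estradiol for 22 h before luminescence detection.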

[18] = qHTS assay to identify small molecule antagonists of the sonic hedgehog signaling (Shh) pathway - cell viability counter screen (AID 1259367); note: nearly all actives have a fitted effect of over 55% in size
Outline: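 After a 4 hr settling period, 3T3 Gli1-Luc cells were treated with DMSO-dissolved chemicals and conditioned medium, kept 24 hr at 37C in 5% CO2, and assayed for viability by CellTiter-Fluor fluorescence following 1 hr reagent incubation.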

[19] = qHTS assay to identify small molecule phospholipidosis (PLD) inducers (AID 1259344; active = well fitted curve in the direction sought with a large enough effect; an effect the other way counts as inactive or inconclusive)
Outline: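 HepG2 cells grown on collagen I take up LipidTOX Red while exposed to compound for 24 h; after fixation they are imaged at 20x and pit metrics are extracted.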

Measured: Potency

COC1CCC=CO1 (stereo unspecified)
not listed: [17] | [18] | [19]
inactive: all other assays above

O=C(O)CNC(=O)c1ccccc1I
not listed: [14] | [15] | [19]
inactive: all other assays above

OCC(CO)n1cnc(-c2ccc(F)cc2)c1-c1ccnc(Oc2ccccc2)n1
not listed: [14] | [18] | [19]
inactive: all other assays above

CCCCCc1ccco1
not listed: [17] | [19]
inactive: all other assays above

CNC1CCCN(c2c(F)cc3c(=O)c(C(=O)O)cn(C4CC4)c3c2OC)C1 (stereo unspecified)
not listed: [17] | [19]
inactive: all other assays above

CC[C@@H](CO)NCCN[C@@H](CC)CO
not listed: [14] | [17]
inactive: all other assays above

C=C(C)c1ccccc1
not listed: [14] | [17] | [19]
inactive: all other assays above

CCC(=O)OCc1ccc(OC)cc1
not listed: [14] | [17] | [19]
inactive: all other assays above
